PubChem BioAssay AID1851 (National Center for Advancing Translational Sciences (NCATS), 2009)
Screen size: about 16,000 compounds; about 5,100 (32%) were called active. Inconclusive results (about 25%) are left out. Calls follow the shape of the dose curve; as a rule, active = well fitted curve in the direction sought with a large enough effect; inconclusive = small, poorly fitted or top-dose-only effect, or effect the other way; inactive = no such curve, though single readings can be large or run the other way. Some of the results follow.

Each compound was assayed against Cytochrome P450 3A4 (Homo sapiens) (UniProt P08684) (assay: Cytochrome panel assay with activity outcomes). Settings: recombinant CYP, pro-luciferin dealkylation, luminescence, p450-cyp3a4; series mostly up to 57.1 µM; activity, negative = inhibition: at the top concentration.
Sequence of Cytochrome P450 3A4 (Homo sapiens) (P08684 whole entry, looked up): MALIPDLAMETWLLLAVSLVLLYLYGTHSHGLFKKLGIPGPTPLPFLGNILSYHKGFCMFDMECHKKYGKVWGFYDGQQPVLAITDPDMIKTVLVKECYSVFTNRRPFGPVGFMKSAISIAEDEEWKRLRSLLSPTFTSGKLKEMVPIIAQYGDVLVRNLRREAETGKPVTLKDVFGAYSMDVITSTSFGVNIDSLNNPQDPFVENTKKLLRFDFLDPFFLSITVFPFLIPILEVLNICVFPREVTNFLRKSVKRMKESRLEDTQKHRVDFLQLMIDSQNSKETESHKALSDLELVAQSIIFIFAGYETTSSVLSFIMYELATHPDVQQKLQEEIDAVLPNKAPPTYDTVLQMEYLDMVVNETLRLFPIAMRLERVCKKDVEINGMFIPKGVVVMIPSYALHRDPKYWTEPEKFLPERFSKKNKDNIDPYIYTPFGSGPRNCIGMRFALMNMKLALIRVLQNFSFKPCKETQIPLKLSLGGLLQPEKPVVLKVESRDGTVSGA
% is scaled to controls: 0 for no effect and ±100 for the full control effect.

activity, negative = inhibition, inactive:
CCOc1ccc(N2C(=O)CN=C2Nc2ccccc2F)cc1 3.08% [at 2.29 µM], Cc1ccc(-n2ncc3c2ncn2nc(-c4ccco4)nc32)c(C)c1 2.26%, Oc1ccccc1-c1cc(-c2ccccc2)no1 1.55%, COc1ccc(C2=NOC(C(=O)NCc3ccco3)C2)cc1OC (stereo not drawn) -25.1%, O=C(C[n+]1cccc(NC(=O)c2ccccc2)c1)c1ccc(NC(=O)c2ccccc2)cc1 9.66% [at 2.29 µM], O=C(Nc1ncc(Cc2cccc(Cl)c2)s1)C1=NCCN1 -16.4%, COc1ccccc1N1CCN(Cc2cc(=O)n3ccsc3n2)CC1 -11%, CC(C)Cn1c(-c2ccc(Cl)cc2)cnc1SCC(=O)N1CCOCC1 -5.92% [at 2.29 µM], CCOc1ccc(C2=[N+]([O-])C(C)(C)N(O)C2(C)C)cc1 -12.4%, NC1(C(=O)O)CC(C(=O)O)C1 (stereo not drawn) -11.5%, CC(=O)COC(=O)CCc1nc2ccccc2[nH]c1=O 10.3%, CCCCCCCCCn1cc(C(C)=O)c(=O)[nH]c1=O -7.53% [at 2.29 µM], Cc1ccc(C(=O)N/N=C/c2cc(C)n(-c3ccc(Br)cc3)c2C)cc1[N+](=O)[O-] 23.5%, C/C(CCN1CCc2nc(-c3ccccc3)c(-c3ccccc3)cc2C1)=N\O[C@@H](C)c1cn([C@@H]2COC[C@@H]2O)nn1 -37.3% [at 11.4 µM], CC(C)(C)n1nc(-c2ccc(Cl)cc2)c2c(N)ncnc21 -12.7%, CC(=O)Nc1c(C)nn(-c2ccc(C)c(C)c2)c1C -3.89% [at 11.4 µM], CCOC(OCC)P(=O)(O)CCCNCc1ccc(Cl)c(Cl)c1 10.5%, CCN(CC)CCNC(=O)C(C)c1nn(C)c(=O)c2ccccc12 (stereo not drawn) -0.681% [at 2.29 µM], CC(C)CO/N=C1/C[C@@H](O)[C@@H](O)[C@@H]2[C@@H]3C(=O)N(Cc4ccccc4)C(=O)[C@H]3CC[C@@H]12 -11.8% [at 11.4 µM], Cc1cc2ccc(OC(=O)c3ccc(N=C(N)N)cc3)cc2oc1=O -27.2% [at 11.4 µM], O=C(Nc1ccccc1)C(Cc1ccccc1)NC(=O)C12CC3CC(CC(C3)C1)C2 (stereo not drawn) -5.95%, CN(C)CCCNC(=O)c1cc2c3ccccc3n(C)c2s1 -25.3%, COc1cc(C=O)ccc1OCCOCCOc1ccccc1Cl -2.53% [at 2.29 µM], Cn1c(=O)c2c(nc(NCCNc3nc4c(c(=O)n(C)c(=O)n4C)n3C)n2C)n(C)c1=O 8.34% [at 11.4 µM], CC1(C)N=C(N)N=C(N)N1c1cccc(OCc2cccc([N+](=O)[O-])c2)c1 -3.23% [at 11.4 µM], CC1(C)OC(=O)NC1=O -5.49% [at 25.6 µM], O=C(Nc1cnn(Cc2ccc(Cl)cc2)c1)c1ccc([N+](=O)[O-])cc1 -0.424% [at 2.29 µM], NC(=O)C[C@H](N)C(N)=O 2.14% [at 11.4 µM], O=c1nc(-c2ccccc2)cc(C(F)(F)F)[nH]1 6.38%, CC(C)(C[C@@]1(C)NC(=O)NC1=O)OCc1ccccc1 -6.17% [at 11.4 µM], O=C(CCc1ccccc1)NNC(=S)NC(=O)c1ccccc1 7% [at 2.29 µM], O=C(O)CC1(C(=O)O)CCCCC1 -15.2% [at 11.4 µM], O=c1nc2ccccc2c2n1C[C@H](CN1CCN(c3ccccc3)CC1)N2 -8.5%, O=S1(=O)OC(c2ccc(O)cc2)(c2ccc(O)cc2)c2ccccc21 -11.8% [at 11.4 µM], O=P(O)(COc1ccccc1)COc1ccccc1 -4.02%, c1ccc(-c2nnc(SCCC3OCCCO3)o2)cc1 -12.2%, CCOC(=O)CSc1n[nH]c(NC(=O)c2cccc(C(F)(F)F)c2)n1 -5.41%

AC50, active:
Cc1ccc(C(=O)NNC(=O)CSc2nnc(-c3ccncc3)n2-c2ccc(C)cc2)cc1 3.16 µM, O=C(c1ccncc1)N1CCC2(CCCN(C(c3ccccc3)c3ccccc3)C2)CC1 1 µM, COc1ccc(NC(=O)N(C2CCCCC2)C(C)c2cccnc2)c(OC)c1 (stereo not drawn) 10 µM, Cc1ccc(S(=O)(=O)N2CCN(Cc3ccccc3C(F)(F)F)CC2)cc1 8.91 µM, Cc1nc(NC(=O)c2ccccc2)sc1-c1csc(Nc2cccc(Cl)c2)n1 10 µM, CCOC(=O)c1sc(N(Cc2ccccc2)C(=O)CN2C(=O)CN(C)C2=O)nc1C 12.6 µM, CCCSc1nc(NCc2ccco2)c2c3c(sc2n1)COC(C)(C)C3 15.8 µM, COC(=O)c1c(-n2c(C)cc(C=O)c2C)sc2c1CCCC2 7.08 µM, O=C(c1ccncc1)N1CCC[C@@]2(CCN(Cc3ccccc3)C2)C1 15.8 µM, O=C(Nc1ccc(Cl)c(C(F)(F)F)c1)C1CCCN(S(=O)(=O)c2cnc[nH]2)C1 (stereo not drawn) 0.126 µM, COc1ccc(CNc2nc(-c3cccc(NS(C)(=O)=O)c3)nc3ccccc23)c(OC)c1 2.51 µM, COc1ccc(CNc2nc(-c3cccc(C#N)c3)nc3ccccc23)c(OC)c1 2.51 µM, FC(F)(F)c1nc2ccccc2nc1N/N=C\c1ccccc1 15.8 µM, Cc1noc(C)c1-c1ccc2ncnc(NCc3ccccc3)c2c1 10 µM, COc1cc2c(cc1C(F)(F)F)N(C(=O)Nc1cc(F)cc(-c3cccnc3)c1)CC2 2.51 µM, COc1cc(/C=C(/NC(=O)c2ccccc2)C(=O)Nc2ccccc2)c([N+](=O)[O-])cc1OC 0.794 µM, Cc1ccc2nc(N/N=C/c3ccccc3C#N)nc(-c3ccccc3)c2c1 7.94 µM, COc1ccccc1CNc1cc(-c2ccc(C(=O)N(C)C)cc2)ncn1 25.1 µM, CN(C)S(=O)(=O)c1ccc2c(c1)/C(=C/c1cc3c([nH]1)CCCC3)C(=O)N2 5.01 µM, CSC1(SC2=NCCN2)SC2(NCCN2)S1 1.26 µM, Cc1cnc(CNc2ncnc3ccc(-c4ccccc4Cl)cc23)cn1 2.51 µM, Cc1ccc(-n2c(N)c(C(=O)NCc3ccco3)sc2=S)cc1 25.1 µM, N#C/C(=C\c1ccc(O)c(O)c1)C(=O)c1ccc(O)c(O)c1 15.8 µM, COC(=O)[C@@]1(Cc2ccccc2)[C@H]2c3cc(C(=O)N(C)C)n(Cc4ccsc4Br)c3C[C@H]2CN1C(=O)c1ccccc1 1.58 µM, O=C(c1cc(C(F)(F)F)cc(C(F)(F)F)c1)N1CCC[C@@]2(CCN(Cc3nccs3)C2)C1 3.16 µM, CCCn1nc2cc(C(=O)NCCc3ccc(C)cc3)ccc2c1OCC 6.31 µM
